Data published in the supplement of paper PMC12350171.
Counter-ions that a name gives are not always drawn. Values without a mark were called inactive.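 Rule for the calls: active = AUC significantly below DMSO controls by Student t-fit with adjusted P under 0.01; inactive = not significantly reduced.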

What follows are molecules tested on Haemophilus parainfluenzae (assay: growth AUC normalised to DMSO control (fraction of control); higher = less growth inhibition, active = hit call of the paper). Conditions: 20 µM.
In short: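 For the AUC endpoint, growth curves were integrated by the trapezoidal rule up to the exponential-to-stationary transition and normalised to DMSO controls on the same plate. The curves came from OD578 readings taken hourly for 24 h, in three biological replicates. Pathogens had been passaged anaerobically twice and inoculated at an OD578 of 0.01 into pre-reduced mGAM plates carrying 20 μM compound and 1% DMSO, sealed with breathable membranes. Medium for Haemophilus parainfluenzae also contained hemin and NAD.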

SMILES | growth AUC normalised to DMSO control
NCCCCCC(=O)O [Aminocaproic acid] | 1.1
CCCCc1oc2ccccc2c1C(=O)c1cc(I)c(OCCN(CC)CC)c(I)c1 [Amiodarone hydrochloride] | 0.96
CC1=Nc2ccc(Cl)cc2S(=O)(=O)N1 [Diazoxide] | 1.05
C=C1c2c(Cl)ccc(O)c2C(O)=C2C(=O)[C@]3(O)C(O)=C(C(N)=O)C(=O)[C@@H](N(C)C)[C@@H]3[C@@H](O)[C@H]12.O=C(O)c1cc(S(=O)(=O)O)ccc1O [Meclocycline sulfosalicylate] | 0.0341 (active)
CC(C(=O)O)c1ccc2c(c1)Cc1cccnc1O2 (stereo unspecified) [Pranoprofen] | 0.985
Cc1cnc(C(=O)NCCc2ccc(S(=O)(=O)NC(=O)NC3CCCCC3)cc2)cn1 [Glipizide] | 0.995
